The results in this text go back to PubChem BioAssay.

Calls of active or inactive are those of the source.

The nature of test [1]: binders of probe aFSTL3 on microarray, primary screen, stem cell growth factor project, biochemical, small-molecule microarray, fluorescence 635/667 (AID 1064).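 Further: measures binding of the biotinylated anti-FSTL3 antibody to printed compounds.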 The settings on record: higher = more signal.
Test [2] can be described thus: binders from COS7 lysate, DM2A8 probe, primary screen, torsin A project, cell lysate, small-molecule microarray, fluorescence 635/667 (AID 1065). The settings on record: higher = more signal, COS7 lysate expressing mutant human TOR1A.
Test [3] is described as follows: binders of probe aFGF2 on microarray, primary screen, stem cell growth factor project, biochemical, small-molecule microarray, fluorescence 635/667 (AID 1067).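 Further: measures binding of biotinylated aFGF2 protein to printed compounds on slides; z-score merges feature fluorescence and signal-to-noise across triplicate slides.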 The following applies: higher = more signal.
A short description of test [4]: binders of probe aFGF10 on microarray, primary screen, stem cell growth factor project, biochemical, small-molecule microarray, fluorescence 635/667 (AID 1071).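 Further: score merges 667 nm spot intensity and signal to noise from triplicate slides.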 The settings on record: higher = more signal.
The target of test [5] is Neurogenic locus notch homolog protein 2 (Homo sapiens) (UniProt Q04721). The test can be described thus: Notch2 binders on small-molecule microarrays, primary screen, biochemical, small-molecule microarray, 635 nm fluorescence, stem cell growth factors (AID 1073). The settings on record: Notch2 binding, higher = more signal.
In test [6] the target is Pro-neuregulin-1, membrane-bound isoform (Homo sapiens) (UniProt Q02297). As to the kind of experiment: NRG1 binders on small-molecule microarrays, primary screen, psychiatric disease protein project, biochemical, small-molecule microarray, fluorescence 635/667 (AID 1075).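 Further: score combines 667 nm spot fluorescence with signal to noise.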 The following applies: NRG1 binding, 635 nm fluorescence, higher = more signal.
The test system of test [7] is Neuregulin-1 EGF-like domain. The test can be described thus: binders of neuregulin-1 EGF-like domain, primary screen, biochemical, small-molecule microarray, 635 nm fluorescence (AID 1081).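 Further: binding of the protein to compounds printed on small-molecule microarray slides.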 The following applies: small-molecule microarray binding, higher = more signal.
A short description of test [8]: FRG1 promoter luciferase signal modulators, primary screen, FRG1 inhibition for FSHD, cell-based, C2C12 myotubes, firefly/Renilla luciferase, luminescence (AID 1084). The following applies: higher = more signal, called active from +8 up or from −8 down.
A short description of test [9]: binders of probe aFST on microarray, primary screen, stem cell growth factor project, biochemical, small-molecule microarray, fluorescence 635/667 (AID 1086).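 Further: score merges 667 nm fluorescence with signal-to-noise of each printed compound spot.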 The settings on record: higher = more signal.
The nature of test [10]: binders of probe aHhip on microarray, primary screen, stem cell growth factor project, biochemical, small-molecule microarray, fluorescence 635/667 (AID 1087).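 Further: score merges spot fluorescence at 667nm with spot signal to noise ratio.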 The settings on record: higher = more signal.

Pro-neuregulin-1, membrane-bound isoform (Homo sapiens), sequence (Q02297 whole entry, looked up, the tested form may be a part, canonical isoform): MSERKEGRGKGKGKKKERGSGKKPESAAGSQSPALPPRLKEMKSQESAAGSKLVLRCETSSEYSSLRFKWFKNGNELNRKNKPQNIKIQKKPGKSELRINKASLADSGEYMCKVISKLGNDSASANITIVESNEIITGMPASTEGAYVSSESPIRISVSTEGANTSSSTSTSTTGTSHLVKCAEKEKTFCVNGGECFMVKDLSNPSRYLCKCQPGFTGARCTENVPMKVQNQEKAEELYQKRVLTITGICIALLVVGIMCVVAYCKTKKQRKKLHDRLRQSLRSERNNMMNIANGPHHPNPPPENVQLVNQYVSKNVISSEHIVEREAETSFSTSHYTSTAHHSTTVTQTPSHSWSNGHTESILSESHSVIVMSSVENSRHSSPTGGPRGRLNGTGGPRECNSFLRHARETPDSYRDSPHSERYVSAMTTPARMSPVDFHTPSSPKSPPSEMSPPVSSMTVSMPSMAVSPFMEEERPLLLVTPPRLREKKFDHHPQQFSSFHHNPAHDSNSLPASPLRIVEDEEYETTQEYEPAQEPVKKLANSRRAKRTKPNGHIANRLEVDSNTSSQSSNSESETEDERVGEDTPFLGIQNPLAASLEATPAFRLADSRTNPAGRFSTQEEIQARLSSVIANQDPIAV
Neurogenic locus notch homolog protein 2 (Homo sapiens), sequence (Q04721 whole entry, looked up, canonical isoform): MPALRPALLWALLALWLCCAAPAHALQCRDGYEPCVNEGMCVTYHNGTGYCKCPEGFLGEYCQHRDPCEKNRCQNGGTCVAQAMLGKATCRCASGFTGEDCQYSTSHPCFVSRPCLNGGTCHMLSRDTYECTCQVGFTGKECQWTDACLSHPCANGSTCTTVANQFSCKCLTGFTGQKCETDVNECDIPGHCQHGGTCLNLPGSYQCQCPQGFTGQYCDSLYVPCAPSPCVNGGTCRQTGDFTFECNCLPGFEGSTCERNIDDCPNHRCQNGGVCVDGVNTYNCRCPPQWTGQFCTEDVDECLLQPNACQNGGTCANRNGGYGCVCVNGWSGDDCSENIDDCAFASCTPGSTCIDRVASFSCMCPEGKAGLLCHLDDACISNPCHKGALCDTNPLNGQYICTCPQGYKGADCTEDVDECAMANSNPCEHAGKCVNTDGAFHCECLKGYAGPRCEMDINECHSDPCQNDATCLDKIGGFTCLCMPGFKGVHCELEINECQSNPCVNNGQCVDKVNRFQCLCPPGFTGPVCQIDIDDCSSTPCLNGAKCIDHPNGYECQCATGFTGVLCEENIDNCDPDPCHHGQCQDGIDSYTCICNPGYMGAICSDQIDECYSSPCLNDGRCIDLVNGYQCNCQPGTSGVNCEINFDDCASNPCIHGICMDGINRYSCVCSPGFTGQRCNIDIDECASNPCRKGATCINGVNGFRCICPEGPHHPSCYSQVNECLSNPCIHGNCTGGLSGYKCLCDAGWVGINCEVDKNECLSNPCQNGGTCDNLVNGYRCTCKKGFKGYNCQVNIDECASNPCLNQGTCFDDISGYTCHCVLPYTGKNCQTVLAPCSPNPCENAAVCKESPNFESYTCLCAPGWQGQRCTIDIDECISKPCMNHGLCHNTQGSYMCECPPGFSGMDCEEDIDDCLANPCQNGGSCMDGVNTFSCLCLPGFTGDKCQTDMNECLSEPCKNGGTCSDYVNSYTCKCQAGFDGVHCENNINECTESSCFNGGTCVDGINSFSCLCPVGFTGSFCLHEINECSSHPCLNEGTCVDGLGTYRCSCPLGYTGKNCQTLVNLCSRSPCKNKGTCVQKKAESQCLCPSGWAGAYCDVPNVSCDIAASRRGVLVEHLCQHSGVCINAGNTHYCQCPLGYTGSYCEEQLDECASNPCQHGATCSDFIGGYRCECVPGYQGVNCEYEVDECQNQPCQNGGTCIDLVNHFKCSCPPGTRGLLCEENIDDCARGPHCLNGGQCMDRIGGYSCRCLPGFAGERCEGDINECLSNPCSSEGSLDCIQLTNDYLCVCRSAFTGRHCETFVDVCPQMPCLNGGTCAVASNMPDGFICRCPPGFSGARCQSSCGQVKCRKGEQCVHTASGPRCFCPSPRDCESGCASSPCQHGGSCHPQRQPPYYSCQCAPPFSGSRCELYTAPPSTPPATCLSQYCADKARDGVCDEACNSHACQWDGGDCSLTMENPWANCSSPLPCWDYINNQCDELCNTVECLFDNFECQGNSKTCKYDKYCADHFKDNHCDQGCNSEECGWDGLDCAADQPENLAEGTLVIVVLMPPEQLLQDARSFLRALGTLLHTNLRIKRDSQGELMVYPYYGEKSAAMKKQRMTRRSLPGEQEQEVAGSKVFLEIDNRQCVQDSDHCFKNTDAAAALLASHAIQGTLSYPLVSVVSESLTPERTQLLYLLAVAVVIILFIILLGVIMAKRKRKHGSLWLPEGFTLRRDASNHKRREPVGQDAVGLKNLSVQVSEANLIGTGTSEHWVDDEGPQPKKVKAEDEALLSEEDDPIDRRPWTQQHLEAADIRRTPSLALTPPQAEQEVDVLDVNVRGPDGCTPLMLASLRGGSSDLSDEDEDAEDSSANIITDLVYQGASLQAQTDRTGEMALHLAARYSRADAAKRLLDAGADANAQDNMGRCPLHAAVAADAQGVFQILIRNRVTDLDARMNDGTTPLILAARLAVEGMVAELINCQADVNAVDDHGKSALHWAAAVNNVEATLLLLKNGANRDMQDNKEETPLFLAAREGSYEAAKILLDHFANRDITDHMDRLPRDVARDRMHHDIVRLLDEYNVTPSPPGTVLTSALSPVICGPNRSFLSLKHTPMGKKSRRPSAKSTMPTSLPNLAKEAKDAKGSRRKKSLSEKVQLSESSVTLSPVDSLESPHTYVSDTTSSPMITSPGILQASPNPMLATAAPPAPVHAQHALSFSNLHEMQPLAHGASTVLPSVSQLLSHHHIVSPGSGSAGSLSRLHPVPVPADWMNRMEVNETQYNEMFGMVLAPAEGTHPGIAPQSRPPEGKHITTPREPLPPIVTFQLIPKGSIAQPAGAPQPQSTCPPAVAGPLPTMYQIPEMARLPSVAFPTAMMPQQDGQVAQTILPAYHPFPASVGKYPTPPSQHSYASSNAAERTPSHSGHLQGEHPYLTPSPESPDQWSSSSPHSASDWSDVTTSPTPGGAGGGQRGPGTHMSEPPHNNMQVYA

Turning to `O=C1C2C=CC(C(O)c3c(F)cccc3Cl)N(Nc3ccc([N+](=O)[O-])cc3)C2C(=O)N1c1ccccc1` (stereo not given), the composite z-score amounted to 0.0505 in test [1]; 0.572 in test [2]; 0.147 in [3]; 0.89 in [4]; 1.61 in test [5]; 1.12 in test [6]. Further, the figures for the composite z-score in [7], in test [9] and in test [10] were 1.01, 1.37 and -0.0618, respectively. The z-score in test [8] is -1.18 (inactive).

For the molecule `CN(C)CCCC[C@@H]1NC(=O)[C@@H]2C[C@H](C(=O)NCCCCCCNC(=O)CS)[C@H](c3ccc(O)cc3)N2C1=O`, the composite z-score is -0.195 in test [1]; 0.991 in test [2]; -0.0959 in test [3]; 0.204 in [4]; 0.262 in test [5]; 0.133 in test [6]. In addition, the composite z-score in [7] was 0.975; in test [9], -0.114; in test [10], -0.0645. Besides, in test [8], the z-score is 0.133 (inactive).

Consider `COC(=O)[C@@]1(Cc2ccc(OC)cc2)[C@H]2c3cc(C(=O)N4CCCC4)n(Cc4c(CO)[nH]cc(C)c4=O)c3C[C@H]2CN1C(=O)c1ccccc1`, for which the composite z-score in test [1] is 0.0744; in test [2] it was 0.31; in test [3], -0.06; in [4], 0.505; in test [5], 1.57; in [6], 1.11. Moreover, the composite z-score in test [7] was 0.802; in test [9] it was 0.829; in [10] it was 0.0302. In addition, the z-score in [8] was -1.02 (inactive).

As for `CN(C)CCCNC(=O)[C@@]1(C)c2ccccc2C(=O)N(Cc2ccc(OC(F)(F)F)cc2)[C@H]1c1ccc(CO)cc1`, the composite z-score was 0.462 in test [1]; -0.674 in [2]; -0.0587 in [3]; -0.959 in [4]; -0.538 in test [5]; 1.35 in test [6]. In addition, the composite z-score in [7] is 0.161; in test [9] it was -0.329; in [10] it was -0.435. Further, the z-score in [8] was -2.46 (inactive).

Consider `COc1ccc(C#Cc2ccc3c(c2)[C@]2(C(=O)N3)[C@H](C(=O)O)[C@H]3C(=O)O[C@H](c4ccccc4)[C@H](c4ccccc4)N3[C@@H]2c2ccccc2OCCO)cc1`, for which the composite z-score was -1.04 in test [1]; 0.485 in [2]; -0.095 in test [3]; 0.991 in [4]; 1.26 in test [5]; 0.566 in [6]. In addition, the composite z-score in test [7] was 1.07; in [9], -0.515; in test [10], -0.583. Besides, the z-score in test [8] is 0.205 (inactive).

`C=CCOC(=O)[C@@H]1[C@H]2C(=O)O[C@H](c3ccccc3)[C@H](c3ccccc3)N2[C@H](c2ccc(OCCOC(=O)[C@H]3C[C@H]4C(=O)N[C@@H](CCCCN(C)C)C(=O)N4[C@H]3c3ccc(O)cc3)cc2)[C@@]12C(=O)Nc1ccc(I)cc12`: the composite z-score in [1] was -0.139; in [2], 1.43; in [3] it was -0.0583; in [4], 0.454; in test [5], -0.0871; in test [6] it was 0.655. Moreover, the composite z-score in test [7] was determined as 1.33; in test [9] it was 0.166; in [10], 0.0373. Further, the z-score in test [8] was 0.921 (inactive).

With `CN(C)CCCC[C@@H]1NC(=O)[C@H]2C[C@@H](C(=O)O)[C@@H](c3ccc(O)cc3)N2C1=O`, the composite z-score in [1] was 3.22; in test [2], 2.34; in test [3], 0.653; in [4], 1.04; in test [5] it was 1.64; in test [6], 2.84. Also, the composite z-score in test [7] turned out to be 1.38; in test [9], 3.29; in test [10] it was 1.38. Besides, the z-score in [8] was 2.42 (inactive).

For the molecule `C=C(COC)C(=O)CC[C@@H](OC(C)=O)c1ccccc1OCCO`, the composite z-score in [1] was -0.215; in test [2], -0.0765; in [3], -0.102; in [4], 1.39; in test [5], -0.54; in test [6] it was 0.695. Moreover, the composite z-score in [7] was 0.326; in test [9] it was 0.406; in test [10] it was -0.0994. In addition, in test [8], the z-score was 0.151 (inactive).

With `C[C@]1(C(=O)O)c2ccccc2C(=O)N(Cc2cc(F)cc(C(F)(F)F)c2)[C@H]1c1ccc(CO)cc1`, the composite z-score in test [1] is -0.25; in test [2] it was -0.205; in test [3], -0.0887; in test [4], 0.0859; in test [5] it was 0.361; in [6], 0.233. The composite z-score is 0.936 in test [7], 0.436 in test [9] and -0.268 in [10]. Further, the z-score in test [8] is -0.163 (inactive).

For `NC(=O)NCC#Cc1ccc2c(c1)[C@]1(C(=O)N2)[C@H](c2ccc(OCCO)cc2)N2[C@H](c3ccccc3)[C@H](c3ccccc3)OC(=O)[C@H]2[C@@H]1C(=O)O`, the composite z-score in test [1] is -0.218; in test [2] it was 1.36; in test [3], -0.187; in test [4], 0.23; in [5], -0.459; in test [6] it was 1.68. Further, the results for the composite z-score in [7], in [9] and in [10] were -0.269, 0.0897 and -0.374, respectively. Further, the z-score in test [8] is 0.542 (inactive).

`COCCOC(=O)N1C(=O)[C@@]2(c3cc(C#CCNC(N)=O)ccc31)[C@H](C(=O)Nc1nc3ccccc3s1)[C@H]1C(=O)O[C@H](c3ccccc3)[C@H](c3ccccc3)N1[C@@H]2c1ccccc1OCCO`: the composite z-score is -0.35 in test [1]; 0.578 in [2]; -0.0569 in test [3]; 0.475 in [4]; 0.809 in test [5]; 0.257 in [6]. In addition, the composite z-score in test [7] is 0.635; in test [9], 0.71; in [10], -0.102. The z-score in test [8] was 0.36 (inactive).

`CCOC(=O)C1=CCC(c2cc3ccccc3[nH]2)N(CCN2CC(C(=O)OCC)=CCC2c2cc3ccccc3[nH]2)C1` (stereo not given): the composite z-score is -0.0107 in test [1]; -0.75 in test [2]; -0.0216 in test [3]; 0.433 in [4]; 1.06 in test [5]; 1.82 in test [6]. The composite z-score in test [7] was 1.32; in test [9] it was 0.74; in test [10], -0.361. In [8], the z-score is 2.57 (inactive).

In the case of `C=C(/C(=C/C[C@@H](OC(C)=O)c1cccc(OCCO)c1)c1cnc2ccccc2c1)C(C)C`, the composite z-score in [1] was -0.121; in test [2], 0.197; in test [3], -0.0242; in test [4] it was 0.76; in test [5], 0.693; in test [6], 0.41. Further, the composite z-score is 1.08 in [7], 0.0752 in test [9] and -0.0645 in test [10]. The z-score in test [8] is 2 (inactive).

On to `COC(=O)[C@@]1(Cc2ccccc2)[C@H]2c3cc(C(=O)N(C)C)n(Cc4ccc(C(F)(F)F)nc4)c3C[C@H]2CN1C(=O)c1ccccc1`, for which the composite z-score is 0.261 in test [1]; 0.0724 in [2]; 0.233 in [3]; 0.699 in test [4]; 1.67 in test [5]; 1.9 in test [6]. Also, the composite z-score in test [7] is 1.48; in test [9] it was 1.74; in test [10], -0.126. Also, in test [8], the z-score is 0.0597 (inactive).

As to `CCN(CC)c1ccc(N2CC=CC34O[C@@H]5C=CCCOC(=O)C5[C@H]3C(=O)N(C(C)CO)[C@@H]4C2=O)cc1` (stereo not given in full), the composite z-score in test [1] is 0.221; in test [2], 0.864; in test [3], -0.0627; in test [4] it was -0.227; in [5] it was -0.371; in test [6] it was 0.415. The composite z-score in test [7] is 1.36; in test [9], -0.0426; in test [10], -0.34. Also, the z-score in [8] was 0.725 (inactive).
